Records with an inconclusive call do not appear. Where a call stands in place of a potency, no number is given. Calls of active or inactive are those of the source. The call rests on the fitted dose curve; in most records, active means well fitted curve in the direction sought with a large enough effect; inconclusive means small, poorly fitted or top-dose-only effect, or another doubt; inactive means no such curve, though single readings can be large or run the other way.
Test: Secondary Assay for Inhibitors of Human Cdc-like kinase 4 (Clk4): HEK-293 Cell Viability Assay;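 further: cytotoxic hits lower the ATP light signal so activity reflects loss of viability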
Details: HEK-293 viability, ATP luminescence (CellTiter-Glo), 24/48 h; series mostly up to 46.1 µM
Procedure, shortened: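 Cytotoxicity was measured as ATP luminescence (CellTiter-Glo) after 24 or 48 h compound exposure at 37 degrees C. HEK-293 cells in MEM with 10% FBS had been seeded 4 h earlier.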

SMILES	Potency
CC(O)c1ccc(-c2ccc3ncnc(NCCc4cnc[nH]4)c3c2)o1 (stereo not drawn)	inactive
COc1cccc(-c2ccc3ncnc(NCc4ccc5c(c4)OCO5)c3c2)c1	inactive
C#Cc1cccc(Nc2ncnc3cc(OCCOC)c(OCCOC)cc23)c1	inactive
Cc1nc(C(C)N(C)c2ncnc3ccc(-c4ccc5c(c4)OCO5)cc23)cs1 (stereo not drawn)	inactive
c1nc(N2CCC(N3CCCC3)CC2)c2cc(-c3ccc4c(c3)OCO4)ccc2n1	inactive
NCCNc1ncnc2ccc(-c3ccc4c(c3)OCO4)cc12	inactive
Fc1cccc(CNc2ncnc3ccc(-c4ccc5c(c4)OCO5)cc23)c1	inactive
O=C(O)c1ccc(-c2ccc3ncnc(N4CCOCC4)c3c2)o1	inactive
Cc1occc1CNc1ncnc2ccc(-c3ccc4c(c3)OCO4)cc12	inactive
Cn1ccc2cc(-c3ccc4ncnc(NCc5ccc6c(c5)OCO6)c4c3)ccc21	inactive
Cn1ccc2cc(-c3ccc4ncnc(NCc5cccs5)c4c3)ccc21	inactive
c1nc(NCC2CCCCC2)c2cc(-c3ccc4c(c3)OCO4)ccc2n1	inactive
CCNC(=O)c1ccc(-c2ccc3ncnc(NCCc4cnc[nH]4)c3c2)o1	inactive
Clc1cccc(-c2ccc3ncnc(NCc4ccc5c(c4)OCO5)c3c2)c1	inactive
CCN(Cc1sccc1C)c1ncnc2ccc(-c3ccc4c(c3)OCO4)cc12	inactive
CN1CCCC1CCNc1ncnc2ccc(-c3ccc4c(c3)OCO4)cc12 (stereo not drawn)	inactive
CCOC(=O)c1ccc(-c2ccc3ncnc(NCc4ncc[nH]4)c3c2)o1	inactive
CCn1cnc(CCN(C)c2ncnc3ccc(-c4ccc5c(c4)OCO5)cc23)c1	inactive

Reference: PubChem BioAssay AID504534 (National Center for Advancing Translational Sciences (NCATS), 2011)
